Data published in ChEMBL document CHEMBL3988442, “University of Dundee, Small-Polar-MMV Screening Library” (2021).
The campaign covered roughly 53,000 compounds. About 900 (1.7%) showed an effect of 50% or more. Shown is part of a subset that was picked to be rich in strong results.

test system: Mycobacterium tuberculosis; experiment: Cornell - Phenotypic assay to identify agents that inhibit growth of Mycobacterium tuberculosis; assay type: functional; design: scale not given: direction of the effect not stated beside the values; conditions: 10 mM as filed; unlikely as a test dose

| SMILES | Percent Effect [%] |
| --- | --- |
| Cc1cc(N(C)CC2COc3ccccc3O2)nc(C)n1 (configuration not stated) | 22.34 |
| Cc1cc(NCCS(C)(=O)=O)nc2cc3c(cc12)CCC3 | 21.34 |
| CC(C(N)=O)n1nc(-c2cccs2)cc(N)c1=O (configuration not stated) | -30.4 |
| CCc1cc(=O)n(CC(=O)N2CCCC2)c(-c2ccc(F)cc2)n1 | 28.21 |
| CCN1CCN(S(=O)(=O)c2c[nH]c(C(C)C)n2)c2ccccc21 | 19.57 |
| CCC(=O)N1CCCC(c2nc(N(C)C)ncc2-c2ccc(F)cc2)C1 (configuration not stated) | 78.09 |
| O=C(C1=CCCC1)N1C[C@@H]2COC[C@]2(COCc2ccncc2)C1 | -20.46 |
| CCn1ncc(CN2CCC(c3ncc(Cl)cc3S(C)(=O)=O)CC2)c1C | 50.49 |
| COc1cccc(C2CC(=O)Nc3nc(N4CCCCC4)sc32)c1OC (configuration not stated) | 70.71 |
| C1CC(CN2C[C@H]3CC[C@@H]2CN(Cc2nnc(C4CC4)o2)C3)C1 | 14.78 |
| CCNC(=O)C1(CC2CC(c3ccccc3OC)=NO2)CCOCC1 (configuration not stated) | -45.09 |
| CC(C)c1nc(S(=O)(=O)N(C)c2ccc(F)cc2)c[nH]1 | 0.9821 |
| CCN(C(=O)Cc1ccc(NCc2ncc[nH]2)cc1)c1ccccc1 | 52.94 |
| Cc1cc(CNC(=O)NC(C)c2ccc(N3CCOCC3)cc2)no1 (configuration not stated) | -27.63 |
| COc1cncc(-n2nc(C)c(CC(C)=O)c2C)c1 | 14.09 |
| Cn1c(C(=O)N2CCC(CC(N)=O)CC2)c(Cl)c2ccccc21 | -5.817 |
| Cn1cc(C2=NOC(C(=O)NC3(c4cccc(F)c4)CCCC3)C2)cn1 (configuration not stated) | -24.87 |
| CC(C)(C)NC(=O)CNC(=O)Nc1cc(-c2ccccc2)ns1 | 38.08 |
| Cc1nn(C)c(C)c1CN1CCCC1c1nccc(CN(C)C)n1 (configuration not stated) | -90.49 |
| CC(C)c1cc(CN2CCC(N)CC2)no1 | -17.69 |
| O=C(Nc1nc(-c2ccccc2)ns1)N1CCC(F)CC1 | 13.41 |
| N#Cc1cccnc1NCc1ccc(S(=O)(=O)NCC2CCCO2)cc1 (configuration not stated) | -11.22 |
| CCOCC(=O)N1CCc2nc(C)nc(NC(C)C)c2CC1 | -12.05 |
| CCOc1c(Cl)cc(/C=C/c2ncc(C(=O)O)s2)cc1OC | 33.38 |
| CC(C)c1cc(CN2CCC(CC(=O)O)CC2)no1 | -2.549 |

| SMILES | Percent Effect [%] |
| --- | --- |
| Cc1cc(C)c2[nH]c(=O)c(CN3CCC(O)(CN(C)C)C3)cc2c1 (configuration not stated) | 15.85 |
| Fc1cnc(N2CCOC3(CCN(Cc4cccs4)CC3)C2)nc1.O=C(O)C(F)(F)F.O=C(O)C(F)(F)F | 5.693 |
| O=S1(=O)C[C@@H]2[C@H](C1)N(Cc1cc(Cl)cc(Cl)c1)CCN2CCO | -11.47 |
| CCCC(C)(O)c1cc(C(N)=O)no1 (configuration not stated) | 45.9 |
| CN(CCS(=O)(=O)c1cc(Cl)ccc1Cl)CC(N)=O | 108.8 |
| CCc1ccc(NC(=O)c2ncc(C(N)=O)cc2Cl)cc1F | 15.72 |
| Cc1cnc(NC(=O)N2CCCC2)s1 | 13.69 |
| CCOc1ccc(NC(=O)NCCS(=O)(=O)CC)cc1C | 60.38 |
| CCn1ccnc1CN(C)C(C(=O)O)c1ccc(C(C)(C)C#N)cc1 (configuration not stated) | -8.491 |
| Cc1noc(C(C)N2CCc3[nH]c4ccc(Cl)cc4c3C2)n1 (configuration not stated) | 63.72 |
| Cc1nn(C)c2nc(NC3CCNCC3)sc12 | 23.18 |
| CC(=O)N1CCC(C(=O)NC2CCc3nccn3C2)CC1 (configuration not stated) | -4.558 |
| CC1(C)CC(=O)c2cnc3nc(N4CCCC4)[nH]c(=O)c3c2C1 | 23.1 |
| CC(=O)NCCCC(=O)N1CCC(Sc2cccc(C)c2)CC1 | 15.76 |
| CC(=O)N1CCCN(C(=O)NCCNc2cnccn2)CC1 | 8.364 |
| O=C(NCCOc1ccccc1)NCC(O)c1cccs1 (configuration not stated) | 1.907 |
| Cc1nc2ccnn2c(C)c1CCC(=O)N1CCN2CCCCC2C1 (configuration not stated) | -1.576 |
| CN(C(=O)Cn1nc(-c2ccccc2F)ccc1=O)C1CCS(=O)(=O)C1 (configuration not stated) | 18.26 |
| Cc1ccc([C@]2(O)CC[C@H]3CN(Cc4cc(C)c(O)c(C)c4)C[C@H]32)nc1.O=C(O)CC(O)(CC(=O)O)C(=O)O | 50.31 |
| Cc1noc(NCc2ccc(F)cc2)n1 | -8.844 |
| c1cncc(CNc2ccccc2-c2nn[nH]n2)c1 | 72.98 |
| CCCNC(=O)C(C)N1CCC(C(=O)Nc2cnn(CC)c2)CC1 (configuration not stated) | -1.052 |
| Cc1cc(C)n(C2CN(Cc3noc(-c4ccccc4)n3)C2)n1 | 16.77 |
| O=C(NCc1cccs1)NCC(O)c1ccoc1 (configuration not stated) | 18.49 |
| Cc1nnc(NCc2ccc(N3CCC(CO)CC3)cc2)c(C#N)c1C | -12.64 |

| SMILES | Percent Effect [%] |
| --- | --- |
| Cc1cc(C)n(CC2CN(Cc3cccc(C#N)c3)CCO2)n1 (configuration not stated) | 14.78 |
| O=C(Cc1ccccc1)NCc1ccc(-c2ccccc2C(=O)O)cn1 | 48.74 |
| CC(=O)N1C[C@@H]2CN(S(=O)(=O)C3CC3)CCO[C@@H]2C1 | -7.882 |
| CCc1cc(NC2CCOCC2)n2nc(C)c(C)c2n1 | 14.02 |
| Cc1cccc(COc2ccc(C(C)NC(=O)CNC(N)=O)cc2)c1 (configuration not stated) | 14.07 |
| Cc1cc(=O)[nH]c(NC2CCN(S(=O)(=O)c3ccccc3)CC2)n1 | 26.85 |
| COc1cccc(CN(C)C(=O)CN2CC(n3nc(C)cc3C)C2)c1 | 24.75 |
| CCc1nnc(CS(=O)(=O)c2ccc(C)c(C)c2)n1C | -14.67 |
| Cc1csc(C(Cc2ccsc2)NC(=O)c2cc(=O)n(C)c(=O)n2C)n1 (configuration not stated) | -13.69 |
| O=C(NCCn1ccnc1)N1CCN(c2nccs2)CC1 | -3.95 |
| c1ccc(Cc2nc(CNCCn3cccn3)cs2)cc1 | 73.18 |
| O=C(c1cc(COc2ccc3c(c2)OCO3)[nH]n1)N1CCCO1 | 80.32 |
| CCOc1ncccc1CNC(=O)NCCNC(=O)c1ccco1 | 0.1336 |
| CNCC(=O)N1CCC(c2cccc(Oc3ccccc3)n2)CC1 | 5.467 |
| COc1ccc(CNC(=O)NC(C)(C(=O)O)c2ccco2)cc1F (configuration not stated) | -25.47 |
| Cc1cccc(C(=O)N2C[C@@H](OCc3ccncc3)[C@@H]3OCCC[C@@H]32)n1.O=C(O)C(F)(F)F.O=C(O)C(F)(F)F | 29.52 |
| Cc1noc(C)c1CN1CCC2(CC1)NC(=O)CC2c1cnn(C)c1 (configuration not stated) | 47.68 |
| CC(C)Sc1ncccc1C(=O)NCc1ccc(O)cc1 | -23.95 |
| COc1ccc(Cl)cc1-c1nc(N)nc(N(C)C)n1 | 31.47 |
| CCOC(=O)c1n[nH]cc1-c1cncn1CC(C)n1nc(C)cc1C (configuration not stated) | -15.99 |
| Cc1ccc(N2N=C(C(=O)O)S(=O)(=O)c3cccnc32)cc1 | 51.3 |
| Cc1nc(C)c2c(n1)CCN(Cc1ccco1)CC2 | -0.9283 |
| COC(=O)c1occc1Cn1cc(Br)cn1 | -5.91 |
| O=C(c1cc(COc2ccc3c(c2)OCO3)[nH]n1)N1CCCC1 | 105.4 |
| CCS(=O)(=O)Nc1ccc(C(=O)NCCCN2CCCC2)cc1 | -15.51 |

| SMILES | Percent Effect [%] |
| --- | --- |
| CCOC(=O)N1CCNC(c2cccs2)C1 (configuration not stated) | -4.593 |
| Cc1ccc(C(=O)Nc2nc(C)no2)cc1 | 27.63 |
| COc1cc(CC2CC(c3ccc4c(c3)OCO4)=NO2)cc2c1OCO2 (configuration not stated) | 30.67 |
| Cn1cc(C(=O)N2CCO[C@@H]3CN(C4CCC4)C[C@@H]3C2)cn1 | 3.925 |
| CC(C)NC(=O)[C@@H](NC(=O)N1CCN(c2ccc(Cl)cc2)CC1)C(C)C | 70.57 |
| CCc1nnc(CN(C)C(=O)C(CC)n2c(CC)nc3ccccc32)o1 (configuration not stated) | 5.212 |
| O=C1NCc2ccc(NC(=O)C3CCCN3c3nccs3)cc21 (configuration not stated) | 10.34 |
| COC1CCN(S(=O)(=O)NCC2COc3ccccc3C2)CC1 (configuration not stated) | 23.14 |
| COc1ccccc1CNCc1nn(-c2ccccc2)c2c1CCC2 | 75.02 |
| O=C(Nc1cnn(-c2ccccc2Cl)c1)N[C@@H]1C=C[C@H](CO)C1 | 52.75 |
| CCc1cc(N(C)Cc2cc[nH]n2)n2nc(C)c(C)c2n1 | 4.829 |
| COc1ccccc1N1CCC(CNCc2ccc(C#N)cc2)C1 (configuration not stated) | 28.32 |
| COCCC(=O)N(CCC#N)c1ccc2c(c1)OCCO2 | 0.8387 |
| CC(NC(=O)N1CCNC(=O)CC1)c1ccc(OC(F)F)cc1 (configuration not stated) | -26.09 |
| CC[C@H](N)C(=O)Nc1nn(CC(F)(F)F)c2cc(OC(C)C)ccc12 | 15.83 |
| CCN(CC)S(=O)(=O)CC(=O)N1CCc2ccc(Cl)cc21 | 4.859 |
| CCC1CCCCN1C(=O)Cn1nc(-c2ccc(C)s2)cc(N)c1=O (configuration not stated) | 45.47 |
| O=C(C1CCCO1)N1C[C@@H]2CCN(c3cnccn3)C[C@@H]2C1.O=C(O)C(F)(F)F (some centres not stated) | 30.53 |
| O=C(NCc1cccnc1)C1=NN(c2ccccc2)C(=O)CN1 | -12.05 |
| CCCNC(=O)Cn1c(-n2nc(C)cc2C)nc(CCC)cc1=O | 16.57 |
| Cc1nnc(N(CCC#N)CCC#N)s1 | 53.32 |
| Cn1ncc2c(N3CCC(CCO)CC3)nc(C(C)(C)C)nc21 | 26.71 |
